# Assay results from PubChem BioAssay AID933 (National Center for Advancing Translational Sciences (NCATS), 2007).
# Values joined by “and” are separate entries in the source; they are usually repeats but may differ in a detail not shown here. Equal values may be shown once. Records with an inconclusive call do not appear. Unmarked numbers belong to inactive results. Active and inactive are the calls of the source. Calls follow the shape of the dose curve; as a rule, active = well fitted activation curve with a large enough effect in the signal ratio, with a control signal flat; inconclusive = small, poorly fitted or top-dose-only effect, or a change in a side signal; inactive = flat fitted curve, though single readings scatter; the % refers to the signal ratio.
# Target: Thyrotropin receptor (Homo sapiens) (UniProt P16473)
# Sequence (P16473 whole entry, looked up): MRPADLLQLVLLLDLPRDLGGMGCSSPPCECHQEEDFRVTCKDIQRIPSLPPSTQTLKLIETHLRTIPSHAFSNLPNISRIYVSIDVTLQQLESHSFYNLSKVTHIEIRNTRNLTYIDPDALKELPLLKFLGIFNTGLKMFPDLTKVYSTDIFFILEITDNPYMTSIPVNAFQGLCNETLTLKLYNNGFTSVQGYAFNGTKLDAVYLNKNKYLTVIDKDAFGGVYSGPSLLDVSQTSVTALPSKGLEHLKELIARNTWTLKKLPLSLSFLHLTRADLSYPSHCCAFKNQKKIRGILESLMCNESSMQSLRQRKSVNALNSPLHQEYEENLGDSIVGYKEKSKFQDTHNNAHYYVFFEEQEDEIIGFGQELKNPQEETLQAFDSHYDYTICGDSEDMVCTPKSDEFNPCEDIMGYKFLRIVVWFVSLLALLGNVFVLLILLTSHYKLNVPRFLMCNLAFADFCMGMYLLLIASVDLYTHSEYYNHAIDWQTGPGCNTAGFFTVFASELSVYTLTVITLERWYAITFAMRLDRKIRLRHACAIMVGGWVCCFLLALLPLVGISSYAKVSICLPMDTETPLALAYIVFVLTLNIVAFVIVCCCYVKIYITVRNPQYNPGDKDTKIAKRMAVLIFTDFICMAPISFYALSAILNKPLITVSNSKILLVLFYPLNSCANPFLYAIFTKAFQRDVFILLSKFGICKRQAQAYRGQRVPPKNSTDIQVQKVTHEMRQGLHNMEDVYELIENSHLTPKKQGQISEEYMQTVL
# Experiment: Secondary Concentration-Response Assay for Agonists of the Thyroid Stimulating Hormone Receptor: HTRF Activity Detection; as to activation: % of control where 0% means no effect
# Conditions: HEK293-TSHR cells, cAMP HTRF ratio, 30 min; series mostly up to 91.7 µM; activation: at the top concentration
# In short: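 cAMP accumulation was detected by antibody-based HTRF, excitation 330 nm, emissions 615 and 660 nm. Compounds acted for 30 min at room temperature on stably TSHR-transfected HEK 293 cells, with phosphodiesterase inhibitor RO 20-1724 (100 uM) in the medium.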
# Potency is read from the fitted curve at half-maximal effect.
SMILES,activation,Potency
O=C1c2ccccc2N2C(=O)c3ccccc3[C@H]2N1c1ccccc1,1.36%,
CCN(CC)CCN1C(=O)c2ccccc2NC1c1ccc(F)cc1 (stereo unspecified),0.986%,
COc1ccc(C2Nc3ccccc3C(=O)N2Cc2ccco2)cc1OC (stereo unspecified),1.75%,
O=C(COC(=O)C12CC3CC(CC(Br)(C3)C1)C2)NCc1ccco1,,10 µM (active)
O=C1c2ccccc2NC(c2c(Cl)cccc2Cl)N1Cc1ccccc1 (stereo unspecified),1.83%,
COc1ccc(C2Nc3ccccc3C(=O)N2CC(C)(C)C)cc1COc1ccc(NC(C)=O)cc1 (stereo unspecified),19.3%,
Cc1onc(-c2ccccc2Cl)c1C(=O)Nc1ccc(-n2nncc2-c2ccco2)cc1,0.344% [at 0.00035 µM],
CCOC(=O)COc1c(OC)cc(Cl)cc1C1Nc2ccccc2C(=O)N1c1cccc(C)c1 (stereo unspecified),0.521%,
COc1ccc(CN(Cc2ccccc2)C(=O)c2ccco2)cc1COc1ccc(NC(C)=O)cc1,,15.8 µM (active)
O=c1c2c(-c3ccccc3)csc2ncn1/N=C/c1cn(-c2ccccc2)nc1-c1cccs1,0.928%,
COc1ccc(C2Nc3ccccc3C(=O)N2Cc2ccccc2)cc1Oc1ccc(NC(C)=O)cc1 (stereo unspecified),7.11%,
COc1ccc(C2Nc3ccccc3C(=O)N2Cc2ccccc2)cc1COc1ccc(C#N)cc1 (stereo unspecified),11.2%,
COc1ccc(CN(Cc2ccccc2)C(=O)C2CC2)cc1COc1ccc(NC(C)=O)cc1,,15.8 µM (active)
COc1ccc(-c2nc3ccccc3c(=O)n2Cc2ccco2)cc1COc1ccc(NC(C)=O)cc1,,17.8 µM (active)
CCOc1cc(C2Nc3ccccc3C(=O)N2Cc2ccco2)ccc1O (stereo unspecified),2.52%,
COc1ccc(-c2nc3ccc(NC(C)=O)cc3c(=O)n2Cc2ccccc2)cc1COc1ccc(NC(C)=O)cc1,19.5%,
O=C(CN1C(=O)NC2(CCCCC2)C1=O)NCCC1=CCCCC1,1.34% [at 0.00035 µM],
CCOC(=O)CCc1c(C)nc2c(c(C)nn2C(C)(C)C)c1C,0.0158% [at 0.00035 µM],

SMILES,activation,Potency
CCCS(=O)(=O)N1CCN(C(=O)c2ccc(-c3ccccc3)cc2)CC1,0.323% [at 0.00035 µM],
COc1ccc(C2Nc3ccccc3C(=O)N2Cc2ccccc2)cc1COc1ccc(NC(C)=O)cc1 (stereo unspecified),,7.08 µM (active) and 3.55 µM (active)
CC(C)Oc1ccccc1C1Nc2ccccc2C(=O)N1c1ccc2c(c1)OCCO2 (stereo unspecified),2.9%,
CCSCCOC(=O)C1=C(C)N(C)C(=O)NC1c1cc(OC)ccc1OC (stereo unspecified),1.56% [at 0.00035 µM],
COc1cccc(C(c2nnnn2Cc2ccccc2)N2CCN(C(=O)c3ccco3)CC2)c1OC (stereo unspecified),0.497% [at 0.00035 µM],
O=C(CN(c1ccc2c(c1)OCCO2)S(=O)(=O)c1ccccc1)NCc1ccco1,-0.333% [at 0.00035 µM],
Cc1sc2ncn(/N=C/c3cn(-c4ccccc4)nc3-c3ccccc3)c(=O)c2c1C,0.971%,
O=C1CC(c2ccco2)CC2=C1C(c1ccc(O)cc1)n1nc(C(F)(F)F)nc1N2 (stereo unspecified),15%,
Cc1noc(/C=C/c2ccco2)c1S(=O)(=O)N1CCC(C(=O)NCc2ccco2)CC1,-0.595% [at 0.00035 µM],
O=C(COC(=O)C12CC3CC(CC(Cl)(C3)C1)C2)NCc1ccco1,,14.1 µM (active)
COc1ccc(C2Nc3ccccc3C(=O)N2Cc2ccccc2)cc1OCc1ccc(NC(C)=O)cc1 (stereo unspecified),11.9%,
COc1ccc(C2Nc3ccccc3C(=O)N2Cc2ccccc2)cc1COc1cccc(Cl)c1 (stereo unspecified),-1.52%,
COc1ccc(C2Nc3ccc(NC(C)=O)cc3C(=O)N2Cc2ccccc2)cc1COc1ccc(NC(C)=O)cc1 (stereo unspecified),,15.8 µM (active)
COc1ccc(C2Nc3ccccc3C(=O)N2c2ccc(C)cc2)cc1Cn1nnc2ccccc21 (stereo unspecified),1.53%,
COc1cc(OC)cc(C(=O)N2c3ccc(F)cc3CCC2C)c1 (stereo unspecified),-0.327% [at 0.00035 µM],
COc1ccc(CN(Cc2ccccc2)C(=O)c2ccc(OC)cc2O)cc1,,31.6 µM (active)
CCOC(=O)c1cnc(-n2nc(C)cc2C)nc1-n1nc(C)cc1C,-0.245% [at 0.00035 µM],
O=C(c1ccccc1O)N(Cc1ccco1)Cc1ccco1,6.56%,
